Assay results reported in PubChem BioAssay.
Results with a measured potency or affinity are listed apart. Inconclusive results are not listed. Active and inactive are the calls of the source. Unless noted, how the calls were made is not given here.

Experiments:
[1] = viability loss in HeLa cells – cell-based, ATP luminescence, cherry-pick samples, cytotoxicity control, dose response (AID 687004;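 active means a fitted half-maximal concentration no higher than twice the top valid tested dose, with signal falling as cells die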;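 further: 0% = neutral control median and -100% = staurosporine 10 µM control median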); settings: ATP luminescence (CellTiter-Glo), 48 h; series mostly up to 26 µM
[2] = RMG-1 ovarian cancer cell viability loss – cherry-pick, dose response (AID 687029;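 active means signal drop whose fitted half-maximal concentration is at most twice the top valid dose, in every test run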;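 further: cells exposed to compound for 96 hours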); settings: RMG-1 viability, CellTiterGlo ATP luminescence, 96 h; series mostly up to 35 µM
[3] = IOSE-T80 viability loss, PAX8-independent line – cell-based, cherry-pick, selectivity assay for PAX8 inhibitor project, dose response (AID 687032;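 active means fitted half-maximal concentration for viability loss no higher than twice the top valid dose, in every repeat run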;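 further: cells exposed to compound for 96 h before reading; 0% = neutral control wells and -100% = 2 µM mitoxantrone kill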); settings: CellTiterGlo ATP luminescence, 96 h; series mostly up to 35 µM
[4] = CMV-driven luciferase expression suppression in HEK293 – cell-based, luminescence, dry powder, counter-screen for Pax8 inhibitor project, dose response (AID 743020;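 active means signal-lowering compounds whose fitted half-maximal concentration is at or below twice the top tested dose in every run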;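 further: HEK293 cells stably expressing the CMV luciferase reporter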); settings: HEK293 CMV-luciferase reporter, SteadyGlo luminescence, 24 h; series mostly up to 35 µM
[5] = general cell-killing toxicity readout – plate reader, dry powder samples, cytotoxicity control for PAX8 inhibitor project, dose response (AID 743021); settings: cell line, non-specific cytotoxicity counter-screen; series mostly up to 35 µM
[6] = IGROV1 cell killing – plate reader, dry powder samples, PAX8 inhibitor project, dose response (AID 743043); settings: IGROV1 ovarian cancer cell cytotoxicity; series mostly up to 35 µM;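 further: more negative means fewer viable cells or more cytotoxicity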
[7] = toxicity toward immortalized ovarian surface epithelium – cell-based, plate reader, dry powder samples, cytotoxicity control for PAX8 inhibitor project, dose response (AID 743045); settings: IOSE-T80 ovarian epithelial cells; series mostly up to 35 µM;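 further: 0% = neutral control median and -100% = positive control median; more negative values mean more cell killing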
[8] = OVCAR8 cell viability loss – plate reader, dry powder samples, PAX8 project, dose response (AID 743197); settings: series mostly up to 35 µM
[9] = PAX8 transcriptional activity inhibition in RMG-I – RMG-I cells, luciferase, cherry-pick, dose response (AID 687027;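 active means every replicate test run called active, with the signal dropping as expected and potency within twice the top valid dose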); settings: RMG-I TPO-Luc reporter, SteadyGlo luminescence, 24 h; series mostly up to 8 µM
[10] = OVCAR-3 cell viability loss – plate reader, dry powder samples, PAX8 inhibitor project, dose response (AID 743044); settings: NIH:OVCAR-3 ovarian cancer cell viability, active compounds read low; at 4.2 µM unless noted
[11] = A2780 cell killing – plate reader, dry powder samples, cytotoxicity control, dose response (AID 743046); settings: A2780 ovarian cancer cytotoxicity; series mostly up to 35 µM;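 further: 0% = neutral control wells and -100% = cytotoxic reference compound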

Measured: max activity

C[C@@H]1CN([C@@H](C)CO)C(=O)CCCn2nncc2CO[C@H]1CN(C)C(=O)Oc1cccc2ccccc12
inactive: [1]

C=C1C(C)C2C(Cc3ccccc3)NC(=O)C23OC(=O)/C=C/C(O)CCCC(C)C/C=C/C3C1O (configuration not stated)
inactive: [2] | [3]

CC1=CC(C)CC(C)OC(=O)CC(c2ccc(O)cc2)NC(=O)C(Cc2c(Br)[nH]c3ccccc23)N(C)C(=O)C(C)NC(=O)C(C)C1 (configuration not stated)
inactive: [2] | [3] | [4] | [5]

O=c1[nH]c2ccccc2n1C1CCN(C(c2cc3ccccc3o2)c2nnnn2Cc2ccccc2)CC1 (configuration not stated)
inactive: [2] | [3] | [4]

COc1ccc(-n2nnnc2C(CCc2ccccc2)N2CCC(n3c(=O)[nH]c4ccccc43)CC2)cc1 (configuration not stated)
inactive: [2]

C[C@@H]1O[C@@H](O[C@@H]2C=C3CCC4C(CC[C@]5(C)[C@@H](c6ccc(=O)oc6)CC[C@]45O)[C@@]3(C)CC2)[C@H](O)[C@H](O)[C@H]1O (some centres not stated)
inactive: [2] | [3] | [4] | [5]

C[C@H]1CCC/C=C/[C@@H]2C[C@H](O)C[C@H]2[C@H](O)/C=C/C(=O)O1
inactive: [2] | [3] | [4] | [5]

O=C(Cc1cccnc1)N1CCCCN2[C@H](C1)[C@H](c1ccc(C#CC3CCCC3)cc1)[C@@H]2CO
inactive: [2] | [3] | [4] | [5] | [6] | [7] | [8]

COC(=O)C1=C(C(=O)OC)C2OC1c1cc3ccccc3cc12
inactive: [2] | [3]

CCCc1nc2ccc(Br)cc2c(=O)n1-c1ccc([N+](=O)[O-])c(C(F)(F)F)c1
inactive: [9] | [2] | [3] | [4] | [5]

CC[C@H](C)[C@@H]1NC(=O)CNC(=O)c2csc(n2)[C@H](C(C)(C)O)OC(=O)C(C)(C)[C@H](CCCC(C)(Cl)Cl)OC(=O)c2csc1n2
inactive: [2] | [3] | [4] | [5]

O=c1[nH]c2ccccc2n1C1CCN(C(c2cccc3ccccc23)c2nnnn2-c2ccc3c(c2)OCCO3)CC1 (configuration not stated)
inactive: [2] | [3] | [4] | [5]

CC12CCC3C(CCC4(O)CC(O)CCC34C=NO)C1(O)CCC2C1=COC(=O)C1 (configuration not stated)
inactive: [2] | [3] | [4] | [5]

O=c1[nH]c2ccccc2n1C1CCN(C(c2ccccc2OC(F)(F)F)c2nnnn2-c2ccc3c(c2)OCCO3)CC1 (configuration not stated)
inactive: [2]

O=C(Cc1ccccn1)N1CCCCN2[C@@H](CO)[C@@H](c3ccc(-c4ccccc4F)cc3)[C@@H]2C1
inactive: [2] | [3] | [4] | [6] | [10] 31.6% [at 0.5 µM] | [7] | [11] | [8]

COc1cc2c(c(OC)c1OC)-c1ccc(O)cc1[C@@H](NC(C)=O)CC2
inactive: [2] | [3] | [4] | [5]

N#CC1c2ccccc2-n2nncc2CN1Cc1cc(Cl)cc(Cl)c1 (configuration not stated)
inactive: [2] | [3] | [4] | [5]

O=C(Cc1cccnc1)N1CCCCN2[C@H](C1)[C@H](c1ccc(/C=C/c3ccccc3)cc1)[C@@H]2CO
inactive: [2] | [3] | [4] | [6] | [7]

CC[C@@]1(O)C(=O)OCc2c1cc1n(c2=O)Cc2cc3c(NC(=O)CN)cccc3nc2-1
inactive: [2] | [3] | [4] | [5]

COC(=O)C1=C(c2ccc(F)cc2OCc2ccccc2)C[C@@H]2CC[C@H]1N2C(=O)NC1Cc2ccccc2C1
inactive: [2] | [3] | [4] | [5]

O=C(Cc1ccncc1)N1CCCCN2[C@H](C1)[C@H](c1ccc(C#Cc3ccccc3F)cc1)[C@@H]2CO
inactive: [2] | [3] | [4] | [5] | [7] | [11]

CC1=C(N2CC2)C(=O)C(CO)=C(N2CC2)C1=O
inactive: [2] | [3] | [4]

CSCCC(c1nnnn1-c1ccc2c(c1)OCCO2)N1CCC(n2c(=O)[nH]c3ccccc32)CC1 (configuration not stated)
inactive: [2] | [3] | [4] | [5]

O=c1[nH]c2ccccc2n1C1CCN(C(CCc2ccccc2)c2nnnn2Cc2ccccc2)CC1 (configuration not stated)
inactive: [2] | [3] | [4]

COC(=O)C1=C(c2ccc(F)cc2OCc2ccccc2)C[C@@H]2CC[C@H]1N2C(=O)NCc1ccc2[nH]ccc2c1
inactive: [2] | [3] | [4] | [5]

CCn1nc(/C=C/c2ccccc2)nc2c(=O)n(C)c(=O)nc1-2
inactive: [2]

C[C@H]1CN([C@@H](C)CO)C(=O)CCCn2nncc2CO[C@H]1CN(C)C(=O)Oc1cccc2ccccc12
inactive: [1]
